A selection: hits, their analogues and other compounds. The true share with any hit is near 2.9%.
a7 integrin act – activates integrin-mediated alleviation for muscular dystrophy; alpha7betagal myoblasts, beta-gal FDG fluorescence, 48 h; Potency, µM (doses to about 38.3 µM), inactives show at the top dose activation, usual class: activators; hit rate 0.064% among 350,000; active = well fitted activation curve with a large enough effect; inconclusive = small, poorly fitted or top-dose-only effect; inactive = no such curve, though single readings can be large or run the other way;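 also: potency is read from the fitted curve at half-maximal effect; 100% = response of the positive control SU9516; nearly all actives have a fitted effect of over 60% in size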
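alpha7betagal+/- myoblasts (passage 13, 250/well) treated 48 h at 37C with compounds at 1:260 dilution of DMSO stock. Lysed, then beta-galactosidase activity read as FDG fluorescence (ex 480/em 540) after 30 min, with pre-read for autofluorescence.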
DRD3 agonist – agonists of human D3 dopamine receptor; max activation, %; P35462; D3R DiscoveRx beta-arrestin cells, luminescence, 90 min; hit rate 0.58% among 410,000; in the data active = max activation above about 30%; also: 0% is about no effect
Target sequence (P35462 whole entry, looked up): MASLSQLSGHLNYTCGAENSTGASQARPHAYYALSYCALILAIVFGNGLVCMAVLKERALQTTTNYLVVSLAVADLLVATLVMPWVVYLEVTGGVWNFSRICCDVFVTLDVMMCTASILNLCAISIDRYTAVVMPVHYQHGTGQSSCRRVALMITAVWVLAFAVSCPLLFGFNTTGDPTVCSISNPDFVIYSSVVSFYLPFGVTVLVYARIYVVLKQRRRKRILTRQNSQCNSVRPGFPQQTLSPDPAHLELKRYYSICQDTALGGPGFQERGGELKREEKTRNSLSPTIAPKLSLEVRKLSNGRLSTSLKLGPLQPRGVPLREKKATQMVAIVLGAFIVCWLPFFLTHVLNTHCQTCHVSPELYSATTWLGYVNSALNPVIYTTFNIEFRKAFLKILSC
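Agonist-mode cell screen: cells plated at 1500/well and incubated overnight at 37 °C, then exposed to library compounds for 90 min at 37 °C. Detection reagent was added for 30–60 min at room temperature, and luminescence was read.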
D3 antag – blocks the human D3 dopamine receptor; hit rate 2.5% among 360,000; P35462; AID 652054; max response, negative = inhibition, %; D3R cells, DiscoveRx beta-arrestin luminescence, antagonist mode; stronger effect = lower value; in the data active = max response below about -50%; inconclusive = no clear call, values can overlap the other calls; also: % is scaled to controls: 0 for no effect and ±100 for the full control effect
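Cells expressing the human receptor were seeded at 1500 cells/well, incubated overnight at 37 degrees C in 5% CO2, then exposed to library compounds with dopamine controls for 90 minutes at 37 degrees C before luminescent detection.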
The depositor's hits bear a star; ? = inconclusive; nt = no result given; [ ] = remark or other dose.

SMILES	a7 integrin act	DRD3 agonist	D3 antag
O=C(NCc1ccncc1)c1cccc(F)c1	38%[7.66 µM]	-14	15
CN(NC1OC(=O)c2ccccc21)c1c([N+](=O)[O-])cc(C(F)(F)F)cc1[N+](=O)[O-] (stereo unspecified)	30%	2	-20
CCCN1CCC(NC(=O)CCc2nnc(-c3ccccc3)o2)CC1	?	-6	-53*
CCOC(=O)CNS(=O)(=O)c1ccc2c3c(cccc13)C(=O)N2CC	?	3	7
Cc1ccccc1OCC(=O)NS(=O)(=O)c1ccc(Cl)cc1	28%	3	14
Cc1ccc(/C=N/N2C(=S)SC(C)(C)C2N(O)C(=O)Nc2ccc([N+](=O)[O-])cc2)cc1 (stereo unspecified)	-46%	-7	-58*
O=C(Nc1cccnc1)c1ccc(COc2ccccc2Br)cc1	-55%	-3	-25
COc1cc(/C=C2/CC/C(=C/c3ccc(O)c(OC)c3)C2=O)ccc1O	10%	9	-15
FC(F)(F)c1cccc(Cc2noc(CN3CCCC3)n2)c1	-16%	1	-8
O=C(/C=C/c1ccc(Cl)cc1Cl)NCc1ccncc1	10%	-20	-20
CC1(C)CC(=O)C2=C(C1)Nc1ncnn1C2c1ccccn1 (stereo unspecified)	16%	0	-14
Cc1cccc(-c2nnn3c2nc(NCc2ccccc2)c2ccccc23)c1	nt	4	nt
CN1C(C(=O)c2ccccc2)=C(NC(=O)c2ccc(F)cc2)c2ccccc2S1(=O)=O	nt	-9	nt
O=c1[nH]c(CN2CCN(C/C=C/c3ccccc3)CC2)nc2cc(Cl)ccc12	-23%	-20	-53*
C=C1C(=O)O[C@@H]2[C@H]1[C@@H](OC(=O)/C(C)=C/C)C/C(C)=C\C(=O)/C=C(\C)[C@@H]2O	-41%	-35	-52*
COc1cccc(C(=O)NC(=O)Nc2cc(C)[nH]n2)c1	3%	2	-10
Cc1nn(C)cc1CN(C)C(=O)CCc1nnc(CCC2CCCCC2)o1	23%	2	-21
COc1cc(-c2nc(CCNC(=O)c3ccco3)cs2)cc(OC)c1OC	14%	8	8
CCc1ccc(Nc2nc(C)cc(C)c2C(N)=O)cc1	36%	-11	-21
CC1=CC(=O)C=C(C)C1=NOC(=O)c1cccc([N+](=O)[O-])c1	-42%	8	-83*
CC(=O)Nc1ccc(C(=O)N/N=C/c2ccncc2)cc1	-15%	1	-4
O=C(CN1CCOCC1)N1c2ccccc2Sc2ccccc21	3%	1	-6
COc1ccc(C2Nc3ccccc3NC3=C2C(=O)CC(C)(C)C3)cc1O (stereo unspecified)	6%	4	-16
CSC[C@H]1CN(Cc2cccnc2)C(=O)[C@@H]1CC(=O)Nc1ccc(Br)cc1	1%	-3	5
CCn1ccnc1CNCc1ccc(OCC(O)CN(C)Cc2ccccc2)cc1 (stereo unspecified)	-40%	-6	-59*
SMILES	a7 integrin act	DRD3 agonist	D3 antag
Cc1ccc(S(=O)(=O)N2CN(CC3CCCO3)c3nc4ccccc4nc32)c(C)c1 (stereo unspecified)	11µM*	0	6
CCNC(=O)/C(C#N)=C/c1c(N2CCN(c3ccc(OC)cc3)CC2)nc2c(C)cccn2c1=O	15%	-3	5
CCOC(=O)c1c(NC(=O)CC2Nc3cc(C)c(C)cc3NC2=O)sc(C)c1C (stereo unspecified)	9%	-6	-57*
CC1=C([N+](=O)[O-])C(c2cccc(Br)c2)C2=C(N1)c1ccccc1C2=O (stereo unspecified)	-38%	2	-94*
COCCCNC(=O)C[C@H]1C[C@H](C(=O)N2CCOCC2)[C@@]2(C)c3[nH]c4cc(-c5ccco5)ccc4c3CCN2C1=O	-15%	35*	5
C/C(=C/C#N)Nc1ccc(C)cc1	?	-4	-28
CCS(=O)(=O)N1CCCC(C(=O)c2ccc(OC)cc2C)C1 (stereo unspecified)	11µM*	4	11
CCOc1ccccc1-c1nc(-c2ccc(NC(=O)c3ccc(Br)o3)cc2)no1	-47%	57*	21
c1ccc(-c2ccccc2OCCOCCN2CCCCC2)cc1	-58%	-28	?
CC(=O)N1CCc2cc(C(=O)CN3CCC(C)CC3)ccc21	-13%	-9	-10
O=C(Nc1c(-c2ccccc2)[nH][nH]c1=O)c1ccco1	nt	-5	-28
Cc1ccc(-c2c(C)n3c4c(=O)n(C)c(=O)n(C)c4nc3n2CCCO)cc1	nt	37*	nt
O=C1c2cc(O)cc(O)c2C(=O)c2c1cc(O)c([C@@H](CO)CCO)c2O	-10%	-21	-53*

Screens: PubChem BioAssay, National Center for Advancing Translational Sciences (NCATS)
